This is an account of results in PubChem BioAssay (NCATS).

Inconclusive results are not listed. Calls of active or inactive are those of the source. The call rests on the fitted dose curve; in most records, active means well fitted cell-killing curve with a large enough effect; inconclusive means small, poorly fitted or top-dose-only effect, or effect the other way; inactive means no such curve, though single readings can be large or run the other way.
On the % scale 0 is the no-effect control and ±100 the full control effect; potency means the concentration at half of the fitted maximal effect.

This assay in a line: qHTS of pediatric cancer cell lines to identify multiple opportunities for drug repurposing: Confirmatory screen for OHS-50 cells (AID 1347128).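 Further: compound exposure lasted 48 h at 37 degrees C; nearly all actives have a fitted effect of over 55% in size.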 As to conditions: OHS-50 osteosarcoma cells viability; series mostly up to 45.9 µM; activity change, negative = cytotoxic: at the top concentration. A digest of the protocol:
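Viability after 48 h compound treatment at 37C, 500-1,000 cells/well, read as ATP luminescence with CellTiter-Glo. Primary screens used 11-point (MIPE, 0.78 nM-46 µM) or 8-point (NPC, 0.59 nM-46 µM) final concentrations; follow-up screens used 11-point dilutions.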
`CC[C@@]1(O)C(=O)OCc2c1cc1n(c2=O)Cc2cc3cc(O)ccc3nc2-1`: the Potency is 0.0928 µM (active).
Same read-out and setting: the same measure for `COc1ccc(F)c(F)c1C(=O)c1cnc(NC2CCN(S(C)(=O)=O)CC2)nc1N`: 2.33 µM (active).
Consider `CC=C1NC(=O)[C@H]2CSSCCC=C[C@H](CC(=O)N[C@H](C(C)C)C(=O)N2)OC(=O)[C@H](C(C)C)NC1=O`, for which the “activity change, negative = cytotoxic” value is -12.4% (inactive).
Consider `OCCCNc1cc(-c2ccnc(Nc3cccc(Cl)c3)n2)ccn1`, for which the Potency was 0.329 µM (active).
With `CN(c1ncccc1CNc1nc(Nc2ccc3c(c2)CC(=O)N3)ncc1C(F)(F)F)S(C)(=O)=O`, the Potency was 5.85 µM (active).
`Cc1c(C)n(Cc2ccc(-c3ccccc3C(=O)O)cc2)c2ccc(C(=O)N[C@@H](C)c3ccc([N+](=O)[O-])cc3)cc12`: the “activity change, negative = cytotoxic” value was 0.484% (inactive).
As for `CNC(=O)c1c(F)cccc1Nc1nc(Nc2cc3c(cc2OC)CCN3C(=O)CN(C)C)nc2[nH]ccc12`, the Potency was 16.5 µM (active).
Same read-out and setting: the same measure for `COC(=O)[C@]12CCC(C)(C)C[C@@H]1[C@@H]1C(=O)C=C3[C@@]4(C)C=C(C#N)C(=O)C(C)(C)[C@@H]4CC[C@@]3(C)[C@]1(C)CC2`: 5.22 µM (active); for `COc1cc2c(Oc3ccc(NC(=O)C4(C(=O)Nc5ccc(F)cc5)CC4)cc3F)ccnc2cc1OCCCN1CCOCC1`: 3.69 µM (active); for `CCCCc1nc2cc(C=CC(=O)NO)ccc2n1CCN(CC)CC`: 2.93 µM (active).
For `O=C(C=Cc1cccnc1)NCCCCC1CCN(C(=O)c2ccccc2)CC1`, the “activity change, negative = cytotoxic” value was 6.76% (inactive).
Take `C[C@@H](Oc1cc(-c2cnn(C3CCNCC3)c2)cnc1N)c1c(Cl)ccc(F)c1Cl`: the Potency was 14.7 µM (active).
Turning to `Cc1cc(Nc2cc(N3CCN(C)CC3)nc(Sc3ccc(NC(=O)C4CC4)cc3)n2)n[nH]1`, the Potency was 9.27 µM (active).
As for `Cc1nc(N)ncc1-c1nc(N2CCOCC2)c2sc(C(C)(C)O)cc2n1`, the Potency was 2.93 µM (active).
In the case of `CC(C)(C)c1cc(NC(=O)Nc2ccc(-c3cn4c(n3)sc3cc(OCCN5CCOCC5)ccc34)cc2)no1`, the Potency was 16.5 µM (active).
As to `CC(C)c1cc(-c2n[nH]c(=O)n2-c2ccc3c(ccn3C)c2)c(O)cc1O`, the “activity change, negative = cytotoxic” value was 8.66% (inactive).
Consider `Cc1cn(-c2cc(NC(=O)c3ccc(C)c(Nc4nccc(-c5cccnc5)n4)c3)cc(C(F)(F)F)c2)cn1`, for which the Potency was 18.5 µM (active).
On the same count and under the same terms, the value for `Cc1ccc(-c2ncn(-c3ccc(Nc4nccc(-c5cccc(N6CCOCC6)c5)n4)cc3)n2)cn1` was 0.537 µM (active).
In the case of `Nc1ncnc2c1c(-c1cnc3[nH]ccc3c1)nn2C1CCCC1`, the Potency is 1.85 µM (active).
`CN(C)Cc1c(C(=O)NCCOc2ccc(C(=O)NO)cc2)oc2ccccc12`: the Potency is 1.65 µM (active).
As for `COc1ccc(-n2nc(C(N)=O)c3c2C(=O)N(c2ccc(N4CCCCC4=O)cc2)CC3)cc1`, the “activity change, negative = cytotoxic” value was -1.44% (inactive).
Same read-out and setting: the same measure for `CCc1c2c(nc3ccc(O)cc13)-c1cc3c(c(=O)n1C2)COC(=O)[C@]3(O)CC`: 4.54% (inactive); for `CN(C)CC(C)(C)CNc1nn2c(-c3ccccc3)nnc2cc1C1CCC1`: -16.3% (inactive).
On the same count and under the same terms, the value for `COc1cccc(-c2ccc(NC(=O)C3=C(C(=O)O)CCC3)c(F)c2)c1` was -8.44% (inactive).
With `CC(C)(O)c1cc2nc(-c3cnc(N)nc3)nc(N3CCOCC3)c2s1`, the Potency was 2.93 µM (active).
Still for that read-out and setting: the same measure for `CCC1=C[C@@H]2CN(C1)Cc1c([nH]c3ccccc13)[C@@](C(=O)OC)(c1cc3c(cc1OC)N(C)[C@@H]1[C@@](O)(C(=O)OC)[C@H](OC(C)=O)[C@]4(CC)C=CCN5CC[C@]31[C@@H]54)C2`: 11.7 µM (active).
The same measure, in the same setting: the value for `COc1cccc2c(NCc3ccccc3)nc(-n3c(N)nc4ccccc43)nc12` was 8.27 µM (active); that for `C=CC(=O)Nc1cccc(Oc2nc(Nc3ccc(N4CCN(C)CC4)cc3)ncc2Cl)c1` was 5.22 µM (active).
Consider `CC=CC1=C(C(=O)O)N2C(=O)[C@H](NC(=O)[C@H](N)c3ccc(O)cc3)[C@@H]2SC1`, for which the “activity change, negative = cytotoxic” value was 6.07% (inactive).
